Our source for the growth inhibition, inhibition and outcome values is PubChem BioAssay.

A number with no mark means an inactive call. For part of these data: Results with a measured potency or affinity are listed apart. The source made the active and inactive calls. Unless noted, the rule behind the calls is not given here.

Test [1] in a line: antimalarial activity against Dd2 strain (AID 2302;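 active = growth inhibition above 50% at the single 2 µM test dose, taken to imply half-maximal potency below 2 µM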;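 note: 0% = DMSO untreated growth and 100% = chloroquine plus artemisinin killed control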). To be noted: P. falciparum Dd2 in RBCs, LDH growth readout, 72 h; at 2 µM; hits give high values.
The nature of test [2]: HepG2 cytotoxicity, primary screen, cytotoxicity control for P. falciparum antimalarial project, cell-based, ATP luminescence (AID 2303;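 active = inhibition above 50%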;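 note: 0% = DMSO wells and 100% = digitonin-killed cells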). To be noted: HepG2 viability, 24-48 h, at 10 µM, hits give high values.
The target of test [3] is L-lactate dehydrogenase (Plasmodium falciparum (isolate CDC / Honduras)) (UniProt Q27743). Briefly: PfLDH activity inhibition – cell lysate, 3D7 strain, counter-screen for P. falciparum growth inhibition project (AID 2304).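 Note: 0% = vehicle and 100% = reference inhibitor.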 Conditions: P. falciparum 3D7 crude extract, LDH APAD/NBT absorbance; at 2 µM; hits give high values. In general terms: A counterscreen serves to expose hits that act by an unwanted route or on another target.
L-lactate dehydrogenase (Plasmodium falciparum (isolate CDC / Honduras)), sequence (Q27743 whole entry, looked up): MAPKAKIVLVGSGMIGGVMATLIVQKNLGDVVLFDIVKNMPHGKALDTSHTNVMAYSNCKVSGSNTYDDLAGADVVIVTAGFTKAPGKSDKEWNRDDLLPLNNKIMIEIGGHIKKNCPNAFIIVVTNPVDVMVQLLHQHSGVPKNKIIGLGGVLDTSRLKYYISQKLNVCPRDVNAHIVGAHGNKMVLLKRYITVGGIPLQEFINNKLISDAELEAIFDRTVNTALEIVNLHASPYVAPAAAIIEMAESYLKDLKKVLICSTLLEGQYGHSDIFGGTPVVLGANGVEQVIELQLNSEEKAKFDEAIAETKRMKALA

The nature of test [4]: inhibition of 3D7 malaria parasite growth – strain 3D7 (AID 2306).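 Note: 0% = DMSO wells and 100% = chloroquine plus artemisinin control wells.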 To be noted: P. falciparum 3D7 erythrocytic growth, LDH absorbance, 72 h; at 2 µM; hits give high values.
Test [5] has as its target Calcium-dependent protein kinase 1 (Plasmodium falciparum (isolate 3D7)) (UniProt P62344). Briefly: PfCDPK1 kinase inhibitors, biochemical, TCAMS library (AID 1159585; cut-off not given, nearly all actives have IC50 up to about 0.98 µM;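 note: inhibitors leave more ATP so luminescence rises with inhibition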). To be noted: recombinant PfCDPK1, Kinase-Glo ATP depletion luminescence. For orientation: Kinase-Glo measures the ATP left after a reaction by luminescence.
Test [6] has as its target Plasmodium falciparum protein kinase 6 (PK6, PF3D7_1337100) (UniProt Q8IDW1). Briefly: PfPK6 kinase inhibitors, biochemical, TCAMS library (AID 1159586). To be noted: recombinant PfPK6, Kinase-Glo ATP depletion luminescence.
In test [7] the target is Protein kinase 7 (PK7), Plasmodium falciparum 3D7 (PF3D7_0213400) (UniProt Q7YTF7). Briefly: inhibition of Plasmodium PK7 catalytic activity – biochemical, TCAMS antimalarial set, Kinase-Glo luminescence (AID 1159587). To be noted: recombinant PfPK7, Kinase-Glo ATP depletion luminescence.
Protein kinase 7 (PK7), Plasmodium falciparum 3D7 (PF3D7_0213400), sequence (Q7YTF7 1-343): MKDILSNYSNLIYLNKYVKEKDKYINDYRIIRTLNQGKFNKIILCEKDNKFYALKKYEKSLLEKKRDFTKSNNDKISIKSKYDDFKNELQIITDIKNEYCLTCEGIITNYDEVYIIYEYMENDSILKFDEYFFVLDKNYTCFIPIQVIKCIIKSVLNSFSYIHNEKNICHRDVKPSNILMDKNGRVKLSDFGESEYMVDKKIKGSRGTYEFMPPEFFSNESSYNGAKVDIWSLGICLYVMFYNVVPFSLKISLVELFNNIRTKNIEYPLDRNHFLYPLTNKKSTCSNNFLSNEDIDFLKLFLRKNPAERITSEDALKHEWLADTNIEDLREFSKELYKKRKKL
The target of test [8] is Calcium-dependent protein kinase 4 (Plasmodium falciparum (isolate 3D7)) (UniProt Q8IBS5). Briefly: PfCDPK4 kinase inhibitors, biochemical, TCAMS library (AID 1159588; cut-off not given, nearly all actives have IC50 up to about 0.91 µM). Conditions: recombinant PfCDPK4, Kinase-Glo ATP depletion luminescence.
Calcium-dependent protein kinase 4 (Plasmodium falciparum (isolate 3D7)), sequence (Q8IBS5 whole entry, looked up): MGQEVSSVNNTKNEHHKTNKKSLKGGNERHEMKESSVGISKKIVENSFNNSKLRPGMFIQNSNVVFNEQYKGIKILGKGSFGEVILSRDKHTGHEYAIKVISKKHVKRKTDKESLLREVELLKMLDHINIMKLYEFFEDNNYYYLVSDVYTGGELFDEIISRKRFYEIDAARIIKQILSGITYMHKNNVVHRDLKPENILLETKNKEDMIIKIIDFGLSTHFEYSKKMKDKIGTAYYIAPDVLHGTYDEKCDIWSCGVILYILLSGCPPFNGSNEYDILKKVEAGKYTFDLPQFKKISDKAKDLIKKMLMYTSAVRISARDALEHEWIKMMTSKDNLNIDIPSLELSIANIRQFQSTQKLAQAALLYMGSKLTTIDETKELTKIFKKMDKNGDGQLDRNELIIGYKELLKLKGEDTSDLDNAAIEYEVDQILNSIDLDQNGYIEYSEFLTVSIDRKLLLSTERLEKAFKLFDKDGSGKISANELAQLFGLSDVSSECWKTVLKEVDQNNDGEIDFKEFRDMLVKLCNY

In general, inhibition refers to the relative decrease from the control value, in per cent.

Calcium-dependent protein kinase 1 (Plasmodium falciparum (isolate 3D7)), sequence (P62344 whole entry, looked up): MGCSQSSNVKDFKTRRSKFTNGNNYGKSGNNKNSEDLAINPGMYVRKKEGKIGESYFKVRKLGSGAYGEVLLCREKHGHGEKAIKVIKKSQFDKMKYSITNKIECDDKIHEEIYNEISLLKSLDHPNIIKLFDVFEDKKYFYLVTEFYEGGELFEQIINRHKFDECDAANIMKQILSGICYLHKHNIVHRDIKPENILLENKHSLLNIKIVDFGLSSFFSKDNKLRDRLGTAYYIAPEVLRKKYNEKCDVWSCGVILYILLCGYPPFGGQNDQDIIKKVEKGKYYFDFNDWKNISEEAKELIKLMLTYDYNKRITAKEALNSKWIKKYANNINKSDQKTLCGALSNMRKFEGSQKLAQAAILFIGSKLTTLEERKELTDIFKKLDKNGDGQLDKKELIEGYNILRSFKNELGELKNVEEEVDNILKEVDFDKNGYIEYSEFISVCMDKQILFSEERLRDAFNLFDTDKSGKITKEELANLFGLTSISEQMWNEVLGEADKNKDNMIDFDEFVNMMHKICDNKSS
Plasmodium falciparum protein kinase 6 (PK6, PF3D7_1337100), sequence (Q8IDW1 1-305): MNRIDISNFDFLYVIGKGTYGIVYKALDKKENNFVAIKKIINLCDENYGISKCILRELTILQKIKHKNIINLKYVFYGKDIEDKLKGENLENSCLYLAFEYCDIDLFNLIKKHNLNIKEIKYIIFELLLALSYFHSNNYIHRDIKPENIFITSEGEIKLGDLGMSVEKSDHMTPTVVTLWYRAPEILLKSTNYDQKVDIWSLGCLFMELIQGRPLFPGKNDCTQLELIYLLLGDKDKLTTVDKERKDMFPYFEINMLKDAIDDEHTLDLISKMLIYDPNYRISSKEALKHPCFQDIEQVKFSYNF

Consider `CC(=Nc1ccc(Cl)c(Cl)c1)N(C)C`, for which the figures for the growth inhibition in test [1] and in test [4] were 0% and 98% (active), respectively. The values for the inhibition in test [2] and in test [3] were -6% and 2%, respectively. Moreover, the outcome in test [5], in test [6], in test [7] and in test [8] was inactive.

With `CC(O)c1cccc(-c2ccc(Nc3ccnc4cc(-c5nccs5)ccc34)cc2)c1` (stereo not drawn), the growth inhibition in test [1] was 69% (active); in test [4] it was 91% (active). Also, the inhibition in test [2] is 31%; in test [3] it was -1%. The outcome in test [5], in test [6], in test [7] and in test [8] was inactive.

`O=C(NCCc1ccccc1F)c1ccc(N2CCN(c3ccncc3)CC2)cn1`: the growth inhibition in test [1] was 18%; in test [4], 93% (active). The figures for the inhibition in test [2] and in test [3] were 8% and -2%, respectively. The result in test [5], in test [6], in test [7] and in test [8] was inactive.

As to `C=CC(=O)Nc1ccc(Cl)cc1C(O)c1ccccc1` (stereo not drawn), the growth inhibition in test [1] was 5%; in test [4] it was 100% (active). For the same molecule, the values for the inhibition in test [2] and in test [3] were -5% and 0%, respectively. Moreover, the outcome in test [5], in test [6], in test [7] and in test [8] was inactive.

In the case of `O=C(CCN1CCCCC1)Nc1ccc(Nc2nccc(NCC(O)c3ccccc3)n2)cc1` (stereo not drawn), the growth inhibition in test [1] is 60% (active); in test [4] it was 102% (active). Moreover, the inhibition in test [2] was 18%; in test [3], -1%. Besides, the outcome in test [5], in test [6], in test [7] and in test [8] was inactive.

Consider `CCCCCCCN1CC[C@@H](CCCc2ccnc3ccc(OCCCCN=C(N)NO)cc23)[C@@H](CC)C1`, for which the growth inhibition was 39% in test [1] and 90% (active) in test [4]. The inhibition was 27% in test [2] and 2% in test [3]. Besides, the result in test [5], in test [6], in test [7] and in test [8] was inactive.

Regarding `COc1cccc(Nc2nc(C)cc(NC3CCN(Cc4ccccc4)CC3)n2)c1`, the growth inhibition in test [1] was 46%; in test [4], 102% (active). For the same molecule, the inhibition in test [2] was 15%; in test [3], 8%. In addition, the result in test [5], in test [6], in test [7] and in test [8] was inactive.

With `COc1ccc(-c2ccc(CNC(=O)c3ccc(Cl)cc3)c(F)c2)cc1CN1CCCN(C)CC1`, the growth inhibition in test [1] was 48%; in test [4], 99% (active). Also, the inhibition in test [2] was 25%; in test [3], -5%. Further, the result in test [5], in test [6], in test [7] and in test [8] was inactive.

Turning to `COc1ccc(-c2ccc(NC(=O)c3cccc(F)c3)cc2)cc1CNC(C)C`, the growth inhibition in test [1] was 14%; in test [4], 97% (active). Besides, the inhibition was 17% in test [2] and -2% in test [3]. The result in test [5], in test [6], in test [7] and in test [8] was inactive.

Turning to `CN(C)CC(=O)N(Cc1ccc(Cl)c(Cl)c1)Cc1csc(-c2ccc(CNCc3ccccc3)cc2)n1`, the growth inhibition was 32% in test [1] and 96% (active) in test [4]. Also, the inhibition in test [2] was 30%; in test [3], 4%. Also, the result in test [5], in test [6], in test [7] and in test [8] was inactive.

Turning to `CC(C)N1CCN(CCCNc2c3ccccc3nc3ccccc23)CC1`, the growth inhibition is 1% in test [1] and 100% (active) in test [4]. Also, the figures for the inhibition in test [2] and in test [3] were 29% and 8%, respectively. In addition, the result in test [5], in test [6], in test [7] and in test [8] was inactive.

Regarding `Cc1cc(C)cc(OCC(O)CN(CCN2CCOCC2)C(=O)Nc2ccc(Br)cc2)c1` (stereo not drawn), the growth inhibition in test [1] was 19%; in test [4] it was 85% (active). Besides, the inhibition is 7% in test [2] and 0% in test [3]. Further, the result in test [5], in test [6], in test [7] and in test [8] was inactive.

For `CC(C)CN1C(=O)c2ccc(C(=O)Nc3nccs3)cc2C1=O`, the growth inhibition is 0% in test [1] and 89% (active) in test [4]. Also, the inhibition in test [2] is 3%; in test [3] it was 1%. Further, the outcome in test [5], in test [6], in test [7] and in test [8] was inactive.

In the case of `O=C(Nc1ccc(Cl)cc1Cl)NC1CCN(CCCCCNC(=O)[C@@H]2C[C@H]2c2ccc(Cl)c(Cl)c2)CC1`, the growth inhibition in test [1] was 30%; in test [4], 100% (active). The inhibition is 67% (active) in test [2] and 0% in test [3]. Further, the result in test [5], in test [6], in test [7] and in test [8] was inactive.

Take `NCCCNc1ccc(-c2ccc(NC(=O)Nc3cc(C(F)(F)F)ccc3F)cc2)cn1`: the growth inhibition was 66% (active) in test [1] and 100% (active) in test [4]. For the same molecule, the inhibition in test [2] is -3%; in test [3], 3%. The outcome in test [5], in test [6], in test [7] and in test [8] was inactive.

Consider `O=C(Nc1ccc(Oc2ccccc2)cc1)N[C@H]1CCN(Cc2ccc(OCCCN3CCCCC3)cc2)C1`, for which the growth inhibition is 6% in test [1] and 103% (active) in test [4]. Further, the inhibition in test [2] is 13%; in test [3], -6%. For the same molecule, the outcome in test [5], in test [6], in test [7] and in test [8] was inactive.

Take `CCOc1cccc2nc(NCCCNCc3ccc(Cl)c(Cl)c3)cc(NCCCNCc3ccc(Cl)c(Cl)c3)c12`: the growth inhibition was 58% (active) in test [1] and 98% (active) in test [4]. Further, the inhibition in test [2] was 96% (active); in test [3], -5%. In addition, the outcome in test [5], in test [6], in test [7] and in test [8] was inactive.

In the case of `CCc1nn2c(Nc3ccncc3)cc(C)nc2c1-c1ccccc1`, the growth inhibition in test [1] was 98% (active); in test [4] it was 100% (active). Further, the inhibition in test [2] was 4%; in test [3], 0%. For the same molecule, the outcome in test [5], in test [6], in test [7] and in test [8] was inactive.

With `Cc1cccc2[nH]c(-c3cccc(-c4cccc(NC(=O)C(C)CN(C)C)c4)c3)nc12` (stereo not drawn), the growth inhibition in test [1] is 97% (active); in test [4] it was 101% (active). Further, the values for the inhibition in test [2] and in test [3] were 16% and -3%, respectively. The outcome in test [5], in test [6], in test [7] and in test [8] was inactive.

Consider `CCNCc1ccc(-c2cc3ncnc(Nc4ccc(OCc5cccc(F)c5)c(Cl)c4)c3s2)[nH]1`, for which the growth inhibition is 74% (active) in test [1] and 103% (active) in test [4]. Besides, the inhibition in test [2] is 22%; in test [3], 6%. Besides, the result in test [5], in test [6], in test [7] and in test [8] was inactive.

As for `CN1CCCC1CCNC(=O)[C@H](CC1CCCCC1)NC(=O)c1ccc(O)c(-c2ccc(Cl)c(Cl)c2)c1` (stereo partly drawn), the results for the growth inhibition in test [1] and in test [4] were 35% and 98% (active), respectively. The values for the inhibition in test [2] and in test [3] were 0% and 3%, respectively. For the same molecule, the outcome in test [5], in test [6], in test [7] and in test [8] was inactive.
